Assay results published in PubChem BioAssay (NCI).
Compounds without any hit were thinned out: in the full panel of roughly 83,000, 20% have a hit.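 Method: cells in 96-well plates; compound added at one concentration; 48 h incubation; percent growth measured; values under 10 scored active.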 Active and inactive are the calls of the source.

Key:
Assay in all cases: NCI-60 one-dose screen, 48 h (100 = growth as untreated, 0 = no growth, -100 = all killed)
Conditions in all cases: 10 µM unless noted
HCT-15 colon = test system: HCT-15 colon
HT29 colon = test system: HT29 colon
SNB-75 CNS = test system: SNB-75 CNS
SNB-19 CNS = test system: SNB-19 CNS
U251 CNS = test system: U251 CNS
PC-3 prostate = test system: PC-3 prostate
SK-MEL-5 melanoma = test system: SK-MEL-5 melanoma
UACC-62 melanoma = test system: UACC-62 melanoma
LOX IMVI melanoma = test system: LOX IMVI melanoma
SK-MEL-28 melanoma = test system: SK-MEL-28 melanoma

Measured: growth

N#Cc1cncc(-c2ccc3ncnc(Nc4cccc(Cl)c4)c3c2)c1
inactive: HCT-15 colon 77.9% | HT29 colon 66.8% | SNB-75 CNS 65.5% | SNB-19 CNS 63.3% | U251 CNS 62.1% | PC-3 prostate 63.5% | SK-MEL-5 melanoma 75.4% | UACC-62 melanoma 81.7% | LOX IMVI melanoma 91.1% | SK-MEL-28 melanoma 81.8%

O=C1Nc2ccccc2/C1=C\c1c[nH]c2ccc(Br)cc12
inactive: HCT-15 colon 48.7% | HT29 colon 86.7% | SNB-75 CNS 56.1% | SNB-19 CNS 88.6% | U251 CNS 85% | PC-3 prostate 70.8% | SK-MEL-5 melanoma 35.4% | UACC-62 melanoma 80.1% | LOX IMVI melanoma 50.6% | SK-MEL-28 melanoma 72.7%

CC1=C2[C@@H](CC1)[C@]1(C)O[C@@](C3CCCCC3)(C[C@H]1OC(=O)CO)[C@H]2OC(=O)/C=C/c1ccccc1
inactive: HCT-15 colon 77.9% | HT29 colon 62.7% | SNB-75 CNS 72.6% | SNB-19 CNS 91.4% | U251 CNS 73.9% | PC-3 prostate 53.2% | SK-MEL-5 melanoma 87.3% | UACC-62 melanoma 62.5% | LOX IMVI melanoma 82.6% | SK-MEL-28 melanoma 101%

COc1ccc(-c2ccc(-c3ccc(C(=N)N)nc3)s2)cc1Cl
inactive: SNB-75 CNS 80.5% | SK-MEL-5 melanoma 76% | UACC-62 melanoma 96.3% | SK-MEL-28 melanoma 97.2%
active: HCT-15 colon -77.4% | HT29 colon 2.52% | SNB-19 CNS -35.8% | U251 CNS -71.7% | PC-3 prostate -28.3% | LOX IMVI melanoma -76.4%

O=C(O)c1cn(C2CC2)c2cc(N3CCN(C(=O)Nc4nc(-c5ccc(Br)cc5)cs4)CC3)c(F)cc2c1=O
inactive: HCT-15 colon 14.3% | SNB-75 CNS 24% | SNB-19 CNS 19.7% | U251 CNS 12.7% | PC-3 prostate 19.2% | SK-MEL-28 melanoma 42.2%
active: HT29 colon 9.27% | SK-MEL-5 melanoma -41% | UACC-62 melanoma -1.55% | LOX IMVI melanoma -9.03%

O=C(N/N=C\c1cccc([N+](=O)[O-])c1)N/N=C/c1cccc([N+](=O)[O-])c1
inactive: HCT-15 colon 109% | HT29 colon 114% | SNB-75 CNS 88.8% | SNB-19 CNS 100% | U251 CNS 97.3% | PC-3 prostate 91.5% | SK-MEL-5 melanoma 95.9% | UACC-62 melanoma 92.5% | LOX IMVI melanoma 103% | SK-MEL-28 melanoma 110%

O=C(CC(=O)Nc1cccc(C(=O)O)c1)Nc1cccc(C(=O)O)c1
inactive: HCT-15 colon 106% | HT29 colon 97.6% | SNB-75 CNS 73.3% | SNB-19 CNS 102% | U251 CNS 104% | PC-3 prostate 92.5% | SK-MEL-5 melanoma 100% | UACC-62 melanoma 94.6% | LOX IMVI melanoma 103% | SK-MEL-28 melanoma 100%

Cc1nc2ccccc2c(/C=C/c2ccccc2)c1C(=O)/C=C/c1ccccc1
active: HCT-15 colon 1.8% | HT29 colon 6.72% | U251 CNS -25.3% | LOX IMVI melanoma -64.1%
inactive: SNB-75 CNS 19.7% | SNB-19 CNS 47.7% | PC-3 prostate 35.1% | SK-MEL-5 melanoma 45% | UACC-62 melanoma 29.8% | SK-MEL-28 melanoma 24.2%

N#Cc1c(Nc2ccc(N3CCOCC3)cc2)nc(SCC(=O)c2ccc(Br)cc2)nc1-c1ccccc1
inactive: HCT-15 colon 103% | HT29 colon 98.3% | SNB-75 CNS 97.7% | SNB-19 CNS 117% | U251 CNS 101% | PC-3 prostate 86.1% | SK-MEL-5 melanoma 102% | UACC-62 melanoma 104% | LOX IMVI melanoma 100% | SK-MEL-28 melanoma 104%

COC(=O)c1cc(Br)ccc1O
inactive: HCT-15 colon 101% | HT29 colon 103% | SNB-75 CNS 91.5% | SNB-19 CNS 108% | U251 CNS 102% | PC-3 prostate 94.5% | SK-MEL-5 melanoma 95.2% | UACC-62 melanoma 102% | LOX IMVI melanoma 94.7% | SK-MEL-28 melanoma 107%

CC1(C)C(N)=Nc2cc(OCCCN3Cc4ccccc4C3)c(OCC3CC3)cc21
inactive: HCT-15 colon 40% | HT29 colon 31.6% | SNB-75 CNS 77.3% | SNB-19 CNS 85.2% | U251 CNS 56.4% | PC-3 prostate 49.6% | SK-MEL-5 melanoma 53.1% | UACC-62 melanoma 78% | LOX IMVI melanoma 33.7% | SK-MEL-28 melanoma 56.2%

CN(CCC(=O)c1ccccc1)CCC(=O)c1ccccc1
inactive: HCT-15 colon 103% | HT29 colon 117% | SNB-75 CNS 90.4% | SNB-19 CNS 93.1% | U251 CNS 98% | PC-3 prostate 95.5% | SK-MEL-5 melanoma 96.4% | UACC-62 melanoma 77.9% | LOX IMVI melanoma 75.6% | SK-MEL-28 melanoma 103%

CCN1CCN(c2cc(C)nc(N(CCNc3ccnc4cc(Cl)ccc34)Cc3ccc4c(c3)OCO4)n2)CC1
inactive: SNB-19 CNS 29.7% | PC-3 prostate 20%
active: HCT-15 colon -28.8% | HT29 colon -37.9% | SNB-75 CNS -75.3% | U251 CNS -50.4% | SK-MEL-5 melanoma -95.8% | UACC-62 melanoma -32.2% | LOX IMVI melanoma -80.3% | SK-MEL-28 melanoma -65.6%

CS(=O)(=O)c1ccc(NC(=O)c2ccccc2)nc1
inactive: HCT-15 colon 104% | HT29 colon 83.6% | SNB-75 CNS 104% | SNB-19 CNS 95.7% | U251 CNS 102% | PC-3 prostate 93.6% | SK-MEL-5 melanoma 101% | UACC-62 melanoma 95.4% | LOX IMVI melanoma 98.6% | SK-MEL-28 melanoma 112%

O=C1/C(=C/c2ccc(O)c(O)c2)COc2ccc(-c3ccccc3)cc21
active: HCT-15 colon -31.2% | UACC-62 melanoma -13.6% | LOX IMVI melanoma 4.79% | SK-MEL-28 melanoma -11.5%
inactive: HT29 colon 15% | SNB-75 CNS 21.1% | SNB-19 CNS 56.2% | U251 CNS 22.3% | PC-3 prostate 19.9% | SK-MEL-5 melanoma 23.2%

C=C1C(=O)O[C@H]2[C@H]1CC/C(COC(=O)CSCSCC(=O)OC/C1=C/CC[C@@]3(C)O[C@H]3[C@H]3OC(=O)C(=C)[C@@H]3CC1)=C\CC[C@@]1(C)O[C@@H]21
inactive: SNB-75 CNS 60.4% | SNB-19 CNS 54% | U251 CNS 10.8% | SK-MEL-5 melanoma 66.1% | UACC-62 melanoma 24.2%
active: HCT-15 colon 0.182% | HT29 colon -3.63% | PC-3 prostate 0.538% | LOX IMVI melanoma -48.5% | SK-MEL-28 melanoma -4.58%

[2H]C([2H])([2H])Oc1ccc(F)cc1/C=C/C(=O)/C=C(/C=C/c1cc(F)ccc1OC([2H])([2H])[2H])OB(F)F
inactive: HCT-15 colon 63.8% | HT29 colon 80.2% | SNB-75 CNS 94% | SNB-19 CNS 94.9% | U251 CNS 43.3% | PC-3 prostate 66.7% | SK-MEL-5 melanoma 94.5% | UACC-62 melanoma 68.8% | LOX IMVI melanoma 57.1% | SK-MEL-28 melanoma 94.2%

COc1ccc2c(c1)/C(=N/c1n[nH]c(=S)s1)C(=O)N2
inactive: HCT-15 colon 104% | HT29 colon 105% | SNB-75 CNS 75.4% | SNB-19 CNS 99.1% | U251 CNS 93.8% | PC-3 prostate 91.2% | SK-MEL-5 melanoma 91.2% | UACC-62 melanoma 94.8% | LOX IMVI melanoma 95.8% | SK-MEL-28 melanoma 107%

CCN(CC)CCCOc1ccc2ncnc(Nc3ccc(Oc4cccc(C(F)(F)F)c4)c(Cl)c3)c2c1
inactive: SNB-75 CNS 33.9% | SNB-19 CNS 30.9%
active: HCT-15 colon -33.6% | HT29 colon -44.6% | U251 CNS -28.6% | PC-3 prostate 8.76% | SK-MEL-5 melanoma -100% | UACC-62 melanoma -33.8% | LOX IMVI melanoma -100% | SK-MEL-28 melanoma -89.1%

COc1ccc(/C=C/C(c2cc(OC)c(OC)c(OC)c2)n2ccnc2)cc1O (stereo not given)
inactive: HCT-15 colon 24.9% | HT29 colon 71% | SNB-75 CNS 20% | SNB-19 CNS 47.3% | U251 CNS 27.1% | PC-3 prostate 25.3% | SK-MEL-5 melanoma 17% | UACC-62 melanoma 36.4% | LOX IMVI melanoma 46.1% | SK-MEL-28 melanoma 58.9%

CC(=O)/C(=C/c1ccc([N+](=O)[O-])cc1)C(=O)c1ccccc1
active: LOX IMVI melanoma -28.5%
inactive: HCT-15 colon 60.6% | HT29 colon 41.1% | SNB-75 CNS 88.5% | SNB-19 CNS 92.5% | U251 CNS 71.3% | PC-3 prostate 63.4% | SK-MEL-5 melanoma 87.5% | UACC-62 melanoma 77.2% | SK-MEL-28 melanoma 91.6%

Cc1ccc(C2CC(c3nc(-c4ccc(Cl)cc4)oc3C)=NN2C(=O)c2ccncc2)cc1 (stereo not given)
inactive: HCT-15 colon 83.7% | HT29 colon 86.9% | SNB-75 CNS 82.1% | SNB-19 CNS 77.2% | U251 CNS 87.7% | PC-3 prostate 73.2% | SK-MEL-5 melanoma 92.4% | UACC-62 melanoma 72.3% | LOX IMVI melanoma 86% | SK-MEL-28 melanoma 92.4%

COc1cc(C(=O)n2nc(N3CCOCC3)c3cc(-n4cccc4)ccc32)cc(OC)c1OC
inactive: HCT-15 colon 17.6% | HT29 colon 62.4% | SNB-75 CNS 49.8% | SNB-19 CNS 75.2% | U251 CNS 68.7% | PC-3 prostate 38% | SK-MEL-5 melanoma 64.3% | UACC-62 melanoma 73.1% | LOX IMVI melanoma 88.7% | SK-MEL-28 melanoma 72.7%

COc1ccc(/C=C/C(c2cc(OC)c(OC)c(OC)c2)n2cncn2)cc1 (stereo not given)
active: HT29 colon 4.96%
inactive: HCT-15 colon 31.1% | SNB-75 CNS 51.3% | SNB-19 CNS 49% | U251 CNS 31.8% | PC-3 prostate 31.2% | SK-MEL-5 melanoma 33% | UACC-62 melanoma 33.8% | LOX IMVI melanoma 50% | SK-MEL-28 melanoma 62.6%

C=C(C)[C@@H]1CC[C@]2(COC(C)=O)CC[C@]3(C)[C@H](CC[C@@H]4[C@@]5(C)CCCN(C(C)=O)C(C)(C)[C@@H]5CC[C@]43C)[C@@H]12
inactive: SNB-75 CNS 108% | SNB-19 CNS 84.6% | PC-3 prostate 65.6% | SK-MEL-5 melanoma 84.6% | SK-MEL-28 melanoma 96.6%
active: HCT-15 colon 0.472% | HT29 colon -7.38% | U251 CNS 6.47% | UACC-62 melanoma -2.48% | LOX IMVI melanoma -98%

Cc1ncc(C(=O)Nc2ccc(CN3CCN(C)CC3)c(C(F)(F)F)c2)cc1C#Cc1cnc(N)c2ncccc12
active: HT29 colon -13.8% | PC-3 prostate 5.19% | SK-MEL-5 melanoma -59.3% | UACC-62 melanoma 7.13% | LOX IMVI melanoma -3.58% | SK-MEL-28 melanoma -77.4%
inactive: HCT-15 colon 20% | SNB-75 CNS 50.9% | SNB-19 CNS 81% | U251 CNS 45.7%
